Test results from PubChem BioAssay AID1159580 (chemical genetic matrix, 2015).
Where “and” joins values, the source holds several entries; their conditions need not be identical. Equal entries are not always repeated. Among all 5,500 compounds or so, about 2,000 (36%) were called active. Roughly 18% stayed inconclusive and do not appear here. Cut-off read from the data, not from the text of the source: active = normalized growth mostly below about 0.91 (no sharp cut-off); inconclusive = no clear call, values can overlap the other calls; inactive = mostly above about 0.92. This is one part of the list.

Assay: chemical genetic growth profiling, strain panel (AID 1159580);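 note: tested at 20 µM; growth read once vehicle control cultures reached saturation at 30 °C; 1 = growth at the plate median or of vehicle wells; lower values mean less growth of the strain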
Conditions: S. cerevisiae deletion strains, growth OD

Measured: normalized growth

CCCCC1C(=O)N(c2ccccc2)N(c2ccc(O)cc2)C1=O (stereo not given)
inactive: locus YAL021C, strain ccr4, hits give low values 1.02 | locus YAL026C, strain drs2, hits give low values 0.998 | locus YAL030W, strain snc1, hits give low values 1 | locus YBL061C, strain skt5, hits give low values 0.999 | locus YBR009C, strain hhf1, hits give low values 0.998 | locus YBR021W, strain FUR4, hits give low values 0.995 | locus YBR023C, strain chs3, hits give low values 1 | locus YBR171W, strain sec66, hits give low values 1.01 | locus YBR229C, strain ROT2, hits give low values 0.953 | locus YBR231C, strain swc5, hits give low values 1 | locus YBR279W, strain paf1, hits give low values 0.993 | locus YCL011C, strain gbp2, hits give low values 1.01 | locus YCL016C, strain dcc1, hits give low values 1.01 | locus YCL029C, strain bik1, hits give low values 0.969 | locus YCL061C, strain MRC1, hits give low values 1.01 | locus YCL069W, strain vba3, hits give low values 1 | locus YCR088W, strain abp1, hits give low values 1.01 | locus YDL005C, strain med2, hits give low values 0.995 | locus YDL035C, strain GPR1, hits give low values 0.972 | locus YDL040C, strain nat1, hits give low values 0.997 | locus YDL074C, strain BRE1, hits give low values 0.947 | locus YDL101C, strain DUN1, hits give low values 0.98 | locus YDL134C, strain PPH21, hits give low values 0.999 | locus YDL185W, strain tfp1, hits give low values 0.974 | locus YDL192W, strain arf1, hits give low values 0.984 | locus YDR001C, strain nth1, hits give low values 0.995 | locus YDR069C, strain doa4, hits give low values 0.988 | locus YDR101C, strain arx1, hits give low values 1.01 | locus YDR137W, strain rgp1, hits give low values 0.98 | locus YDR150W, strain NUM1, hits give low values 0.979 | locus YDR159W, strain sac3, hits give low values 1 | locus YDR162C, strain NBP2, hits give low values 0.99 | locus YDR195W, strain ref2 0.987 | locus YDR297W, strain sur2, hits give low values 1.01 | locus YDR318W, strain mcm21, hits give low values 0.994 | locus YDR334W, strain swr1, hits give low values 1.01 | locus YDR335W, strain msn5, hits give low values 1.01 | locus YDR388W, hits give low values 0.998 | locus YDR392W, strain spt3, hits give low values 1.01 | locus YDR502C, strain sam2, hits give low values 0.99 | locus YEL003W, strain gim4, hits give low values 0.998 | locus YEL037C, strain rad23, hits give low values 1 | locus YEL061C, strain CIN8 (second series), hits give low values 1 | locus YEL061C, strain CIN8, hits give low values 0.987 | locus YER015W, strain faa2, hits give low values 0.996 | locus YER016W, strain bim1, hits give low values 0.998 | locus YER110C, hits give low values 0.965 | locus YER111C, strain swi4, hits give low values 1 | locus YER155C, strain BEM2 (second series), hits give low values 1.04 | locus YER155C, strain BEM2, hits give low values 0.997 | locus YER167W, strain BCK2, hits give low values 0.987 | locus YFR010W, strain ubp6, hits give low values 1.01 | locus YGL078C, strain dbp3, hits give low values 0.995 | locus YGL086W, strain mad1, hits give low values 0.963 | locus YGL167C, strain pmr1, hits give low values 1 | locus YGL173C, strain kem1, hits give low values 0.983 | locus YGL227W, strain vid30, hits give low values 1.01 | locus YGL240W, strain doc1, hits give low values 1 | locus YGL248W, strain PDE1, hits give low values 0.97 | locus YGL253W, strain hxk2, hits give low values 1.01 | locus YGR135W, strain pre9, hits give low values 0.988 | locus YGR229C, strain SMI1, hits give low values 0.992 | locus YGR252W, strain gcn5, hits give low values 0.893 | locus YHR013C, strain ard1, hits give low values 1 | locus YHR027C, strain rpn1, hits give low values 0.999 | locus YHR030C, strain SLT2, hits give low values 0.999 and 0.974 | locus YHR079C, strain IRE1 (second series), hits give low values 0.997 | locus YHR079C, strain IRE1, hits give low values 0.973 | locus YHR094C, strain hxt1, hits give low values 0.993 | locus YHR129C, strain ARP1, hits give low values 0.982 | locus YHR142W, strain chs7, hits give low values 1.01 | locus YHR200W, strain rpn10, hits give low values 0.988 | locus YIL066C, strain RNR3, hits give low values 0.976 | locus YIL073C, strain SPO22, hits give low values 1.01 | locus YIL125W, strain kgd1, hits give low values 0.985 | locus YIR030C, strain dcg1, hits give low values 0.983 | locus YJL092W, strain hpr5, hits give low values 1.01 | locus YJL095W, strain BCK1 (second series), hits give low values 1.01 | locus YJL095W, strain BCK1, hits give low values 1 and 0.992 | locus YJL115W, strain asf1, hits give low values 1.01 | locus YJL129C, strain trk1, hits give low values 0.997 | locus YJL134W, strain LCB3, hits give low values 0.988 | locus YJL154C, strain vps35, hits give low values 1 | locus YJL164C, strain tpk1, hits give low values 0.994 | locus YJL166W, strain qcr8, hits give low values 1.01 | locus YJL168C, strain set2, hits give low values 0.994 | locus YJL187C, strain SWE1 (second series), hits give low values 0.98 | locus YJL187C, strain SWE1, hits give low values 1 | locus YJR043C, strain POL32, hits give low values 0.999 | locus YJR066W, strain TOR1, hits give low values 0.93
